Shown are actives, neighbours in structure and some others; about 6.1% of the full set was active somewhere.
D3 ag – agonists of human D3 dopamine receptor. P35462. max activation, %. D3R DiscoveRx beta-arrestin cells, luminescence, 90 min. AID 652048. 0.58% of 410,000 active; in the data active = max activation above about 30%; note: 0% is about no effect
Target sequence (P35462 whole entry, looked up): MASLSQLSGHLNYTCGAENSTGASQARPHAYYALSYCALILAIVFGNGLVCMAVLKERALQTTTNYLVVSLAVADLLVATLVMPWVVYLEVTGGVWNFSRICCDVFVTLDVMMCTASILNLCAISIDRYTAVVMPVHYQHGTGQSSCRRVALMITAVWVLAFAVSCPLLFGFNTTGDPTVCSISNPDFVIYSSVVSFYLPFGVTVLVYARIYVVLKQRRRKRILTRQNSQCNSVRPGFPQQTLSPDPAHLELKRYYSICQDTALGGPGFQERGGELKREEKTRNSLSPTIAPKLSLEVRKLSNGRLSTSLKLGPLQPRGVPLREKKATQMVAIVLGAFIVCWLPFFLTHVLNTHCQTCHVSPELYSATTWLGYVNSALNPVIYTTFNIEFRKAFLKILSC
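Agonist-mode cell screen: cells plated at 1500/well and incubated overnight at 37 °C, then exposed to library compounds for 90 min at 37 °C. Detection reagent was added for 30–60 min at room temperature, and luminescence was read.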
D1 antagonist – blocks dopamine activation of the human D1 receptor | 3.2% of 360,000 active | P21728 | HEK293 TREx D1 cells, calcium flux, dopamine EC80; active compounds read low | activity change, negative = inhibition, % at 10 µM; in the data active = activity change below about -30%; note: % is set by controls: 0 for no effect and ±100 for the full control effect
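Compound effects on dopamine-evoked calcium signalling were measured in tetracycline-induced HEK293 Trex D1 cells. Dopamine at EC80 followed a 180 s compound pre-read, and fluorescence was tracked kinetically for 180 s more.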
D1 potentiator – enhances dopamine response at the human D1 receptor; AID 504651; HEK293 TREx D1 cells, calcium flux, dopamine EC20 potentiation; 0.036% of 360,000 active; P21728; potentiation, % at 10 µM; in the data active = potentiation above about 30%; note: 0% is about no effect
D3 antag – antagonists of human D3 dopamine receptor. AID 652054. D3R cells, DiscoveRx beta-arrestin luminescence, antagonist mode; active compounds read low. max response, negative = inhibition, %. 2.5% of 360,000 active; in the data active = max response below about -50%; inconclusive = no clear call, values can overlap the other calls; note: % is set by controls: 0 for no effect and ±100 for the full control effect
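Cells plated overnight at 1500 cells/well, then exposed to library compounds with dopamine controls for 90 minutes at 37 degrees C. DiscoveRx reagent added for 30–60 minutes at room temperature; luminescence read, quantitative HTS format.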
D1 agonist – activates the human D1 dopamine receptor. 1% of 360,000 active. P21728. HEK293 T-REx D1 cells, calcium flux, agonist mode. activation, % at 2 µM; in the data active = activation above about 30%; note: 0% is about no effect
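Agonism was scored from calcium flux recorded over 180 s (1 read/s) after pintool compound addition, following a 10-cycle baseline. Cells were inducible force-coupled HEK293 TREx D1, plated overnight at 30 C and loaded with no-wash calcium dye.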
* = called active by the depositor; ? = inconclusive; / = no result shown.

SMILES | D3 ag | D1 antagonist | D1 potentiator | D3 antag | D1 agonist
CC(C)Oc1ccc(CNC(=O)CCCn2c(=O)c3cccn3c3ccccc32)cc1 | -9 | -19 | -3 | / | 7
O=C(COC(=O)CNC(=O)c1ccc(Cl)cc1Cl)Nc1cccc(S(=O)(=O)N2CCCC2)c1 | -3 | -32* | -7 | 17 | 5
COc1ccc(Cl)cc1NC(=O)c1c(NCc2cccs2)sc2c1CCCC2 | -5 | -20 | 6 | / | 1
Cc1ccc(-c2c(C(=O)N/N=C/c3ccc(OC(C)C)cc3)nnn2-c2nonc2N)cc1 | -1 | 55 | 26 | -10 | 55*
Cc1ccc(C2C(C(=O)c3cc4ccccc4o3)=C(O)C(=O)N2CCN2CCOCC2)o1 (configuration not stated) | -10 | -5 | -4 | -56* | 3
COc1cccc(-c2nc3c(c(C)nn3-c3ccccc3)c3cc(OC)c(OC)cc23)c1 | 13 | -5 | -2 | / | 1
O=C(NC1CCCC1)C(c1cccs1)N(C(=O)c1csnn1)c1ccccc1F (configuration not stated) | -4 | 1 | -4 | -6 | 1
CCOC(=O)C1(Cc2ccc(OC)cc2)CCN(C(=O)c2sc(C)nc2C)CC1 | -1 | -14 | 1 | 22 | 3
COc1ccc(CN2C(=O)c3oc4ccc(F)cc4c(=O)c3C2c2ccc(O)cc2)cc1 (configuration not stated) | -10 | -36* | -3 | / | 1
Cc1ccc(C)c(-c2nnc(NC(=O)c3ccc4c(c3)OCCO4)o2)c1 | -26 | -37* | -2 | / | 8
COc1ccc(-c2nc3scc(CCNS(=O)(=O)c4c(C)cc(C)cc4C)n3n2)cc1OC | -5 | / | 1 | / | -4
Cc1c(C(=O)N2CCOCC2)oc2c1-c1nn(CC(=O)NCc3cccc(Cl)c3)cc1CC2 | 3 | -3 | -6 | / | 2
CS(=O)(=O)N(Cc1ccc(Cl)cc1)c1ccc(C(=O)NCCC2=CCCCC2)cc1 | 2 | 5 | -1 | ? | 10
COCCNC(=O)/C(C#N)=C/c1cc(C)n(-c2ccc(C)cc2)c1C | -3 | -64* | -10 | ? | 9
Cc1coc2c(C)c3oc(=O)c(CCC(=O)N4C[C@H]5C[C@@H](C4)c4cccc(=O)n4C5)c(C)c3cc12 | 35* | 2 | 1 | 3 | -1
COc1ccc(CCNC(=O)c2ccc3c(c2)NC(=O)CS3)cc1OC | -4 | -33* | -1 | -6 | 1
CCOc1ccccc1N1CCN(CC(=O)NC(C)c2ccccc2)CC1 (configuration not stated) | -22 | 4 | -2 | -89* | 3
C/C=C(\C)C(=O)NCCN1C2=NC[C@H](Cc3ccccc3)N2C[C@@H]1Cc1ccc(OC)cc1 | 0 | / | / | -52* | /
O=C1C=C(NC2=CC3OC(c4ccccc4)OCC3OC2=O)CCC1 (configuration not stated) | -7 | -31* | -5 | -72* | 3
Nc1nc2ccccc2cc1-c1cccs1 | 4 | -60* | -25 | 4 | 14
CCC1(c2ccc(Cl)cc2)NC(=O)N(Cc2ccc(C(=O)OC)cc2)C1=O (configuration not stated) | 3 | -31* | -5 | 1 | 30
Clc1cc(Cl)c(OCC#CI)cc1Cl | 2 | / | / | / | /
CCC(CC)C(=O)N1CCc2cc(OC)c(OC)cc2C1COc1ccc2c(C)cc(=O)oc2c1 (configuration not stated) | 6 | -2 | 1 | / | 0
O=C(Nc1cc(Br)c(O)c(Br)c1)c1cccc(NC(=O)c2ccco2)c1 | 1 | -11 | 3 | 13 | 0
O=C(NCCN1CCOCC1)c1cc2sccc2n1Cc1ccc(F)cc1 | -65 | 2 | 3 | -97* | 3
SMILES | D3 ag | D1 antagonist | D1 potentiator | D3 antag | D1 agonist
CO/N=C/c1ccc(N2CCN(C(=O)c3ccc(F)cc3)CC2)c([N+](=O)[O-])c1 | 1 | -27 | -8 | 27 | 20
Cc1ccn2c(=O)c(C(=O)NCCc3ccccc3)c(O)nc2c1 | 0 | -6 | 2 | / | -1
Cc1ccc(NN2C(=O)C=C(c3ccc(Cl)cc3)C2=O)cc1 | -1 | -39* | -8 | -53* | 3
C/C(=N/NC(=O)c1ccc2c(c1)OCCO2)c1ccc([N+](=O)[O-])cc1 | -2 | -52* | -8 | 1 | 1
O=C(Cn1ncc(Cl)c(Cl)c1=O)Nc1ccc2c(c1)OCO2 | -16 | -50* | -9 | ? | 0
c1ccc(Cn2c(NCc3ccco3)nc3ccccc32)cc1 | 1 | -36* | 2 | -23 | 6

Source: PubChem
